Screens (PubChem BioAssay)
APP transl inh – APP translation inhibition | SH-SY5Y APP 5'UTR-luciferase reporter, luminescence | inhibition, % at 2 µM | 0.82% of 190,000 active | AID 1285;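 active = inhibition above a set limit, derived from the sample mean plus 3 SD, cut at about 45% in these data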
IEC-6 cytotox – counter-screen for KLF5 inhibitors: cytotoxicity in IEC-6 cells; IEC-6 cytotoxicity, luminescence viability; inhibition, % at 5 µM; 0.78% of 290,000 active; in the data active = inhibition above about 22%;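 note: 0% = plate median of test compound wells and 100% = cytotoxic reference compound wells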
Ba/F3 V617F tox – reduce viability of Ba/F3 cells dependent on JAK2V617F; Ba/F3 EpoR-JAK2V617F viability, ATP luminescence; inhibition, % at 5.6 µM; 1.1% of 220,000 active; AID 1446;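 active = inhibition above the campaign mean plus 3 SD over all tested compounds, cut at about 24% in these data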;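 note: cytokine-independent growth of Ba/F3 cells driven by EpoR plus mutant JAK2; 0% = DMSO-treated cells and 100% = JAK inhibitor I control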
BaF3 tox – parental Ba/F3 viability inhibition as JAK2V617F counter-screen. CellTiter-Glo ATP luminescence. inhibition, % at 5.6 µM. 1.1% of 220,000 active;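 active = inhibition above a per-campaign cutoff, the mean inhibition of all tested compounds plus 3 SD, cut at about 27% in these data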;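 note: 0% = DMSO wells and 100% = JAK Inhibitor I control wells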
KLF5 inhibitor – inhibitors of KLF5 expression. DLD-1 KLF5 promoter-luciferase reporter, luminescence. inhibition, % at 5 µM. 0.23% of 290,000 active. AID 1700;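 active = inhibition above a per-plate limit of that plate's mean compound inhibition plus 3 SD, cut at about 60% in these data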;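 note: 0% = DMSO wells and 100% = LY294002 at 200 µM; higher means less KLF5 promoter-driven luciferase light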
* = called active by the depositor. An excerpt weighted towards active compounds, which were near 1.9% of everything screened.

What do the screens show for `N=c1c2c(n(Cc3ccccc3)c3c1CCC3)CCC2`?
APP transl inh: -10; IEC-6 cytotox: 4; Ba/F3 V617F tox: 62*; BaF3 tox: 60*; KLF5 inhibitor: 25

What do the screens show for `COc1cc2c(cc1OC)CN(Cc1cc(OC)c3c(c1)OCO3)CC2`?
IEC-6 cytotox: 3; KLF5 inhibitor: -13

Results for CN1/C(=C\C(=O)CSc2nnc(N)s2)C(C)(C)c2ccccc21 ?
APP transl inh: -5; IEC-6 cytotox: 1; Ba/F3 V617F tox: -2; BaF3 tox: 4; KLF5 inhibitor: 2

Results for COc1ccc(S(=O)(=O)Nc2ccc(Oc3ncccn3)c(Cl)c2)cc1 ?
APP transl inh: 46*; IEC-6 cytotox: 0; Ba/F3 V617F tox: -3; BaF3 tox: 5; KLF5 inhibitor: 5

How did Cc1ccccc1-c1noc(-c2ccccc2C(=O)NCC2CCCO2)n1 (stereo unspecified) do in these assays?
IEC-6 cytotox: 0; Ba/F3 V617F tox: 0; BaF3 tox: 62*; KLF5 inhibitor: 9

Results for COc1ccc(OC)c(Nc2ncnc3ccc(Br)cc23)c1 ?
IEC-6 cytotox: 5; KLF5 inhibitor: 14

Results for COc1ccc(CCn2nnc(-c3ccc(NC(C)=O)c(Cl)c3)n2)cc1 ?
APP transl inh: -4; IEC-6 cytotox: -6; Ba/F3 V617F tox: -3; BaF3 tox: 59*; KLF5 inhibitor: -3

Results for CC(=O)c1cn(CC(=O)Nc2ccc(C)cc2C)c2ccccc12 ?
APP transl inh: 14; IEC-6 cytotox: 2; Ba/F3 V617F tox: 25*; BaF3 tox: 39*; KLF5 inhibitor: 9

How did Cc1ccccc1C(=O)NC(CC(C)C)C(=O)Nc1cccc(S(=O)(=O)N(C)C)c1 (stereo unspecified) do in these assays?
APP transl inh: -2; IEC-6 cytotox: 1; Ba/F3 V617F tox: 11; BaF3 tox: 42*; KLF5 inhibitor: -45

How did O=C(Nc1ccc2c(c1)nc1n2CCN(C2CCCCC2)C1)NC1CCCCC1 do in these assays?
APP transl inh: -8; IEC-6 cytotox: 1; Ba/F3 V617F tox: 7; BaF3 tox: 30*; KLF5 inhibitor: -22

Results for O=C(N1CCOCC1)N1CCN(C(=O)N(c2ccccc2)c2ccccc2)CC1 ?
APP transl inh: 57*; IEC-6 cytotox: -2; Ba/F3 V617F tox: -2; BaF3 tox: 1; KLF5 inhibitor: -14

What do the screens show for `COc1ccc(CCNC(=O)CSc2nnnn2-c2ccccc2)cc1`?
APP transl inh: 48*; IEC-6 cytotox: -4; Ba/F3 V617F tox: -4; BaF3 tox: -2; KLF5 inhibitor: -15

Results for CC(=O)N1CCN(c2ccccc2NC(=O)Cc2ccc(Cl)cc2)CC1 ?
APP transl inh: -5; IEC-6 cytotox: -1; Ba/F3 V617F tox: -2; BaF3 tox: -1; KLF5 inhibitor: 21

How did CC1CCN(C(=O)C2CCC(=O)N(Cc3ccc(Cl)cc3)C2)CC1 (stereo unspecified) do in these assays?
IEC-6 cytotox: -5; KLF5 inhibitor: -20

What do the screens show for `COc1ccc(C2C3=C(Nc4ncnn42)c2ccccc2CCC3)cc1` (stereo unspecified)?
APP transl inh: 10; IEC-6 cytotox: 2; Ba/F3 V617F tox: -2; BaF3 tox: -1; KLF5 inhibitor: -13

How did Cc1ccc(OCCCCNC(C)c2ccccc2)c(C)c1 (stereo unspecified) do in these assays?
IEC-6 cytotox: -4; KLF5 inhibitor: -28

Results for Cc1ccc2oc(=O)c(/C=C(\O)c3cccs3)nc2c1 ?
IEC-6 cytotox: -1; Ba/F3 V617F tox: -1; BaF3 tox: 2; KLF5 inhibitor: -84

Results for Nc1ccc2oc(-c3cc(Br)ccc3Cl)nc2c1 ?
APP transl inh: 46*; IEC-6 cytotox: 6; Ba/F3 V617F tox: 33*; BaF3 tox: 38*; KLF5 inhibitor: -18

How did O=C(Cc1nc2ccccc2[nH]1)c1ccc(Br)cc1 do in these assays?
APP transl inh: -6; IEC-6 cytotox: 12; Ba/F3 V617F tox: 3; BaF3 tox: 3; KLF5 inhibitor: -26

What do the screens show for `COc1cccc(NC(=S)N(CCc2c(C)[nH]c3ccc(C)cc23)Cc2cccs2)c1`?
APP transl inh: 14; IEC-6 cytotox: 3; Ba/F3 V617F tox: -2; BaF3 tox: 6; KLF5 inhibitor: -23

Results for Cc1ccc(C(=O)NCc2ccco2)c(C)c1 ?
IEC-6 cytotox: -3; KLF5 inhibitor: -45

What do the screens show for `CCCC(=O)NC(c1ccc(OC)c(OC)c1)c1cc(Cl)c2cccnc2c1O` (stereo unspecified)?
APP transl inh: 53*; IEC-6 cytotox: -1; Ba/F3 V617F tox: -5; BaF3 tox: 2; KLF5 inhibitor: -3

Results for Cc1ccc(C(=O)N/N=C/c2ccc([N+](=O)[O-])s2)cc1 ?
APP transl inh: 70*; IEC-6 cytotox: -1; Ba/F3 V617F tox: -1; BaF3 tox: 1; KLF5 inhibitor: -34

Results for O=[N+]([O-])c1ccc2[nH]c3nc4ccccc4nc3c2c1 ?
IEC-6 cytotox: 9; Ba/F3 V617F tox: 36*; BaF3 tox: 43*; KLF5 inhibitor: -13

How did Cc1ccc(C(=O)O/N=C/c2c(N3CCOCC3)n(C)c3ccccc23)cc1 do in these assays?
APP transl inh: 70*; IEC-6 cytotox: -4; Ba/F3 V617F tox: -3; BaF3 tox: 3; KLF5 inhibitor: 8

Results for CCN1C(=O)CS/C1=N\S(=O)(=O)c1ccc(Cl)cc1 ?
APP transl inh: -34; IEC-6 cytotox: -5; Ba/F3 V617F tox: 5; BaF3 tox: 6; KLF5 inhibitor: -2

Results for CC(=O)NS(=O)(=O)c1ccc(NC(=O)CCC2CCCC2)cc1 ?
APP transl inh: 52*; IEC-6 cytotox: 5; Ba/F3 V617F tox: 0; BaF3 tox: 3; KLF5 inhibitor: -9

Results for Cc1cc(C(=O)N/N=C/c2ccc(N(C)C)cc2)c2ccccc2n1 ?
APP transl inh: 46*; IEC-6 cytotox: 22; Ba/F3 V617F tox: 8; BaF3 tox: 9; KLF5 inhibitor: 22

What do the screens show for `O=C(NCCN1CCN(Cc2ccccc2)CC1)c1ccc(CS(=O)(=O)c2ccc(Br)cc2)o1`?
IEC-6 cytotox: -3; KLF5 inhibitor: -4

Results for CCN(CC)S(=O)(=O)c1ccc2c(c1)c(=O)c(C(=O)NCc1ccco1)cn2C ?
APP transl inh: -11; IEC-6 cytotox: 0; Ba/F3 V617F tox: 3; BaF3 tox: 8; KLF5 inhibitor: -27

What do the screens show for `CCCn1c(-c2ccc(OC)cc2)nc2ccccc21`?
APP transl inh: -16; IEC-6 cytotox: 3; Ba/F3 V617F tox: 40*; BaF3 tox: 52*; KLF5 inhibitor: -3

How did CCOc1cc(/C=C(\CC(=O)O)c2nc3ccccc3s2)ccc1OC do in these assays?
APP transl inh: -9; IEC-6 cytotox: 12; Ba/F3 V617F tox: 9; BaF3 tox: 41*; KLF5 inhibitor: -5

Results for Cn1/c(=N/N=C/c2ccc([N+](=O)[O-])cc2)sc2ccccc21 ?
APP transl inh: 15; IEC-6 cytotox: -4; Ba/F3 V617F tox: -4; BaF3 tox: -1; KLF5 inhibitor: -59

Results for COc1ccccc1CN1CCCC(CNC(=O)c2cccc3ccccc23)C1 (stereo unspecified) ?
IEC-6 cytotox: 0; KLF5 inhibitor: -39

What do the screens show for `CCN(CC1CCCO1)C(=O)CCc1nnc(Cc2ccc3c(c2)OCO3)o1` (stereo unspecified)?
APP transl inh: -12; IEC-6 cytotox: 2; Ba/F3 V617F tox: 6; BaF3 tox: 82*; KLF5 inhibitor: -18
